Entries with a potency or affinity are not part of this list. Activity calls are given as the source filed them. Unless noted, how the calls were made is not given here.
What follows are compounds tested against Calcium-dependent protein kinase 1 (Plasmodium falciparum (isolate 3D7)) (UniProt P62344) (assay: PfCDPK1 kinase inhibitors, biochemical, TCAMS library (AID 1159585; cut-off not given, nearly all actives have IC50 up to about 0.98 µM;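 further: inhibitors leave more ATP so luminescence rises with inhibition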)). Settings: recombinant PfCDPK1, Kinase-Glo ATP depletion luminescence.
Chain of Calcium-dependent protein kinase 1 (Plasmodium falciparum (isolate 3D7)) (P62344 whole entry, looked up): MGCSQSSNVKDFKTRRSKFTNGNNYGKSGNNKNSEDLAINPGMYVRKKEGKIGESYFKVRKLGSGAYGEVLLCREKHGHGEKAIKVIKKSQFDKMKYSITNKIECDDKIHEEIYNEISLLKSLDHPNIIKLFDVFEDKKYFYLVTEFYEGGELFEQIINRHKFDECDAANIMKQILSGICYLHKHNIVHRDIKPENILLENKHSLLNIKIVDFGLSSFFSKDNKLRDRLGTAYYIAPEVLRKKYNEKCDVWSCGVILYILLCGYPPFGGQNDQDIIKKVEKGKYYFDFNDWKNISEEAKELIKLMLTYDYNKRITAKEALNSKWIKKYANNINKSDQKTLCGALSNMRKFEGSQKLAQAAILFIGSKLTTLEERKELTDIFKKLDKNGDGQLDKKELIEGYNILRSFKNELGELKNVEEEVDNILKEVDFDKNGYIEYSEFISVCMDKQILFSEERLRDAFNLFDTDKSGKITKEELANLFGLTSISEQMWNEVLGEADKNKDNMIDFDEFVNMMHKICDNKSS

outcome, inactive:
O=C(N[C@@H](Cc1ccccc1)C(=O)NCCN1CCCCC1)c1ccc(O)c(-c2cccc(C(F)(F)F)c2)c1
Cc1cc(N(C)C)nc(Nc2ccc(NC(=O)c3ccc(Br)o3)cc2)n1
N#Cc1ccc(N[C@@H](CC2CCCCC2)C(=O)NCc2cc(F)c(F)cc2F)c2ccccc12
O=C(c1cccs1)N1N=C(c2cccs2)CC1c1cccc([N+](=O)[O-])c1 (stereo not given)
O=C(Nc1cccc(Cl)c1Cl)N[C@H]1CCN(CCCCCNC(=O)[C@@H]2C[C@H]2c2ccc(Cl)c(Cl)c2)C1
Clc1cc(Cl)c2cc(CNCCCNc3ccc4ccccc4n3)[nH]c2c1
Cn1cnc2c(Nc3ccncc3)nc(-c3ccc4ccccc4c3)nc21
O=C(Nc1cccc(-c2ccc(-c3nc4ccc(C(F)(F)F)cc4[nH]3)cc2)c1)c1ccncc1
Oc1ccc(CCNCCCCCCNCCc2ccc(Cl)cc2)c(Cl)c1O
COC(=O)c1cccc(CNCc2ccc(-c3ccc(-c4nc5c(C)cccc5[nH]4)cc3)cc2)c1
O=C(c1cc2ccccc2o1)N1CCc2cc3nccc(N4CCN5CCC[C@H]5C4)c3cc21
CN1CCC(N2CCN(Cc3cccc(-c4cccc(-c5nc6ccccc6[nH]5)c4)c3)CC2)CC1
CCCc1cc(C)ccc1OCCCON1C(NC(=O)OCC)=NC(NC(=O)OCC)=NC1(C)C
CCC(CC(C)C(=O)O)=C(c1ccccc1)c1ccccc1 (stereo not given)
COc1cc(Nc2nccc(N3CCC(NC(=O)Nc4ccc5c(c4)OCO5)C3)n2)cc(OC)c1OC (stereo not given)
N#Cc1ccc(C2CCN(CC[C@H](N)Cc3ccc(Cl)s3)CC2)cc1
COc1ccc(N2CCN(c3nc(Nc4ccc(NC(C)=O)cc4)nc(N4CCCC4)n3)CC2)cc1
CCc1ccc(OCCCON2C(N)=NC(N)=NC2(C)C)cc1
CC(C)C(C(=O)n1ncc2c3c(N)nc(N)nc3ccc21)C(C)C
CC(C)CCNCc1ccc(OCc2cccc(COc3ccc(CNCCC(C)C)cc3I)c2)c(I)c1
COc1cc(OC)c(NC(=O)Nc2ccnc3ccccc23)cc1Cl
CCC(O)(C#Cc1c(C)nc(N)nc1N)CC
CC(=O)N(C)/N=C/[C@H](CCc1ccccc1)NC(=O)[C@H](CC(C)C)NC(=O)c1cccc(OCCN2CCOCC2)c1
N#Cc1ccc(-c2ccc(C(=O)NCCCCN3CC=C(c4ccc5c(c4OCC4CC4)CCCC5)CC3)cc2)cc1
CCn1c(Sc2ccc([N+](=O)[O-])c(C#N)c2)nnc1-c1cccc(Cl)c1
CCOC(=O)C1CCN(CCOc2cc(NC(=O)/C=C/c3ccccc3Cl)ccc2Br)CC1
Cc1cc(N2CCN(C)CC2)nc2ccc(NC(=O)Cc3cccc(C(F)(F)F)c3)cc12
N#Cc1ccc(NC(=NCCc2c[nH]c3ccccc23)Nc2ccc(-c3ccccc3)cc2)c(O)c1
O=C(/C=C/c1ccc(Cl)c(Cl)c1)N1CCC(CN2CCC(Cc3nc4ccccc4[nH]3)CC2)CC1
CC(C)C1=C[C@H]2C[C@]3(C4OCCO4)[C@@H]4CC[C@@H](C)[C@H]4C[C@@]2(C(=O)OCC2COCO2)[C@]13C(=O)OC(c1ccccc1)c1ccccc1 (stereo not given in full)
COc1cccc(NC(=O)COc2ccc(C(=O)Nc3nc4ccccc4[nH]3)cc2)c1
O=C(Nc1ccc(OC2CCN(Cc3ccc(F)cc3)C2)c(Cl)c1)c1ccco1 (stereo not given)
Cc1ccc2c(NN=Cc3ccc(Cl)cc3)cc(C)nc2c1
S=C(NN=Cc1ccccn1)NC1C[C@H]2C=C[C@@H]1C2 (stereo not given in full)
Cc1ccc(C)c(S(=O)(=O)Nc2ccc(Br)cc2C(=O)Nc2cccc(C(F)(F)F)c2)c1
CN(CCN(C)CC(O)c1ccc(Cl)c(Cl)c1)CC(O)c1ccc(Cl)c(Cl)c1 (stereo not given)
O=c1c2ccccc2[nH]c2cc(Cl)ccc12
CCC[C@@H]([C@@H](CC1CCC(C)CC1)C(=O)N[C@@H](CCCNc1ncccn1)C(=O)Nc1nccs1)N(O)C=O (stereo not given in full)
CCn1c2ccccc2c2cc(C=NNc3cc(C)nc4ccccc34)ccc21
c1ccc2[nH]c(-c3ccc(-c4ccc(CN5CCC(N6CCCCC6)CC5)cc4)s3)nc2c1

These compounds were tested against Plasmodium falciparum protein kinase 6 (PK6, PF3D7_1337100) (UniProt Q8IDW1) (assay: PfPK6 kinase inhibitors, biochemical, TCAMS library (AID 1159586)). Settings: recombinant PfPK6, Kinase-Glo ATP depletion luminescence.
Chain of Plasmodium falciparum protein kinase 6 (PK6, PF3D7_1337100) (Q8IDW1 1-305): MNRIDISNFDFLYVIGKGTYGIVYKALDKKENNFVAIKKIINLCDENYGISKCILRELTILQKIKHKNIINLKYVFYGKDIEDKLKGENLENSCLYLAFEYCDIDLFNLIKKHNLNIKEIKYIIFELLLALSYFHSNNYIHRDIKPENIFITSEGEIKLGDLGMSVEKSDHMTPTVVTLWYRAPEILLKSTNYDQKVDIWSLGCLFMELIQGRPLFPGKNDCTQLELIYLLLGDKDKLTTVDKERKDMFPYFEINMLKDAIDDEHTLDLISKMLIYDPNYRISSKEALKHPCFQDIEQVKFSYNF

outcome, inactive:
O=C(N[C@@H](Cc1ccccc1)C(=O)NCCN1CCCCC1)c1ccc(O)c(-c2cccc(C(F)(F)F)c2)c1
Cc1cc(N(C)C)nc(Nc2ccc(NC(=O)c3ccc(Br)o3)cc2)n1
N#Cc1ccc(N[C@@H](CC2CCCCC2)C(=O)NCc2cc(F)c(F)cc2F)c2ccccc12
O=C(c1cccs1)N1N=C(c2cccs2)CC1c1cccc([N+](=O)[O-])c1 (stereo not given)
O=C(Nc1cccc(Cl)c1Cl)N[C@H]1CCN(CCCCCNC(=O)[C@@H]2C[C@H]2c2ccc(Cl)c(Cl)c2)C1
Clc1cc(Cl)c2cc(CNCCCNc3ccc4ccccc4n3)[nH]c2c1
Cn1cnc2c(Nc3ccncc3)nc(-c3ccc4ccccc4c3)nc21
O=C(Nc1cccc(-c2ccc(-c3nc4ccc(C(F)(F)F)cc4[nH]3)cc2)c1)c1ccncc1
Oc1ccc(CCNCCCCCCNCCc2ccc(Cl)cc2)c(Cl)c1O
COC(=O)c1cccc(CNCc2ccc(-c3ccc(-c4nc5c(C)cccc5[nH]4)cc3)cc2)c1
O=C(c1cc2ccccc2o1)N1CCc2cc3nccc(N4CCN5CCC[C@H]5C4)c3cc21
CN1CCC(N2CCN(Cc3cccc(-c4cccc(-c5nc6ccccc6[nH]5)c4)c3)CC2)CC1
CCCc1cc(C)ccc1OCCCON1C(NC(=O)OCC)=NC(NC(=O)OCC)=NC1(C)C
CCC(CC(C)C(=O)O)=C(c1ccccc1)c1ccccc1 (stereo not given)
COc1cc(Nc2nccc(N3CCC(NC(=O)Nc4ccc5c(c4)OCO5)C3)n2)cc(OC)c1OC (stereo not given)
N#Cc1ccc(C2CCN(CC[C@H](N)Cc3ccc(Cl)s3)CC2)cc1
COc1ccc(N2CCN(c3nc(Nc4ccc(NC(C)=O)cc4)nc(N4CCCC4)n3)CC2)cc1
CCc1ccc(OCCCON2C(N)=NC(N)=NC2(C)C)cc1
CC(C)C(C(=O)n1ncc2c3c(N)nc(N)nc3ccc21)C(C)C
CC(C)CCNCc1ccc(OCc2cccc(COc3ccc(CNCCC(C)C)cc3I)c2)c(I)c1
COc1cc(OC)c(NC(=O)Nc2ccnc3ccccc23)cc1Cl
CCC(O)(C#Cc1c(C)nc(N)nc1N)CC
CC(=O)N(C)/N=C/[C@H](CCc1ccccc1)NC(=O)[C@H](CC(C)C)NC(=O)c1cccc(OCCN2CCOCC2)c1
N#Cc1ccc(-c2ccc(C(=O)NCCCCN3CC=C(c4ccc5c(c4OCC4CC4)CCCC5)CC3)cc2)cc1
CCn1c(Sc2ccc([N+](=O)[O-])c(C#N)c2)nnc1-c1cccc(Cl)c1
CCOC(=O)C1CCN(CCOc2cc(NC(=O)/C=C/c3ccccc3Cl)ccc2Br)CC1
Cc1cc(N2CCN(C)CC2)nc2ccc(NC(=O)Cc3cccc(C(F)(F)F)c3)cc12
N#Cc1ccc(NC(=NCCc2c[nH]c3ccccc23)Nc2ccc(-c3ccccc3)cc2)c(O)c1
O=C(/C=C/c1ccc(Cl)c(Cl)c1)N1CCC(CN2CCC(Cc3nc4ccccc4[nH]3)CC2)CC1
CC(C)C1=C[C@H]2C[C@]3(C4OCCO4)[C@@H]4CC[C@@H](C)[C@H]4C[C@@]2(C(=O)OCC2COCO2)[C@]13C(=O)OC(c1ccccc1)c1ccccc1 (stereo not given in full)
COc1cccc(NC(=O)COc2ccc(C(=O)Nc3nc4ccccc4[nH]3)cc2)c1
O=C(Nc1ccc(OC2CCN(Cc3ccc(F)cc3)C2)c(Cl)c1)c1ccco1 (stereo not given)
Cc1ccc2c(NN=Cc3ccc(Cl)cc3)cc(C)nc2c1
S=C(NN=Cc1ccccn1)NC1C[C@H]2C=C[C@@H]1C2 (stereo not given in full)
Cc1ccc(C)c(S(=O)(=O)Nc2ccc(Br)cc2C(=O)Nc2cccc(C(F)(F)F)c2)c1
CN(CCN(C)CC(O)c1ccc(Cl)c(Cl)c1)CC(O)c1ccc(Cl)c(Cl)c1 (stereo not given)
O=c1c2ccccc2[nH]c2cc(Cl)ccc12
CCC[C@@H]([C@@H](CC1CCC(C)CC1)C(=O)N[C@@H](CCCNc1ncccn1)C(=O)Nc1nccs1)N(O)C=O (stereo not given in full)
CCn1c2ccccc2c2cc(C=NNc3cc(C)nc4ccccc34)ccc21
c1ccc2[nH]c(-c3ccc(-c4ccc(CN5CCC(N6CCCCC6)CC5)cc4)s3)nc2c1

From PubChem BioAssay
